LmPK inh: blocks Leishmania mexicana pyruvate kinase activity; Q27686; purified LmPK, Kinase-Glo ATP luminescence, 1 h; Potency, µM (top dose mostly 57.5 µM), usual class: inhibitors; actives 0.37% (n = 290,000); AID 1721
Target sequence (Q27686 whole entry, looked up): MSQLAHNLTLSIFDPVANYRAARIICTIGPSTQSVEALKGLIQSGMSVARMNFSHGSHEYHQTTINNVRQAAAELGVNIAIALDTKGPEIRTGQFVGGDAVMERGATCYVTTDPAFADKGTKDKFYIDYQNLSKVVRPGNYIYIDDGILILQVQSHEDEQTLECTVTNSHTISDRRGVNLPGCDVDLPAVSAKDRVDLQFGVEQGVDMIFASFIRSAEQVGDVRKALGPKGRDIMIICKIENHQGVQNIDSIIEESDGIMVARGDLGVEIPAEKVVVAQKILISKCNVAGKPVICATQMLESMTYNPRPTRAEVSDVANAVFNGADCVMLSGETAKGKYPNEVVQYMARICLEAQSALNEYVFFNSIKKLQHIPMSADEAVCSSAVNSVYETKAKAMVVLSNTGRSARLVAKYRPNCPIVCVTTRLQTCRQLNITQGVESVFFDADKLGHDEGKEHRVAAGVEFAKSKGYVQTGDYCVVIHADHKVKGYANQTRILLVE
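Pyruvate kinase activity monitored as ATP production (luciferase luminescence). Conditions: 0.1 nM enzyme, 0.5 mM PEP, 0.1 mM ADP, 1 h, RT; normalized against uninhibited and no-enzyme wells.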
RE007 growth inh: less growth of the S. pombe RE007 Vpr strain | S. pombe RE007 Vpr strain, BacTiter-Glo ATP luminescence, 24 h | Potency, µM (highest dose often 92.2 µM), usual class: inhibitors | actives 0.21% (n = 360,000); active = well fitted falling curve with a large enough effect; inconclusive = small, poorly fitted or top-dose-only effect; inactive = no such curve, though single readings can be large or run the other way; note: nearly all actives have a fitted effect of over 50% in size
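Fission yeast strain RE007, carrying one chromosomally integrated HIV-1 vpr copy, was seeded at OD 0.01 in PMG+AL medium with 23 nL pinned compound. After 24 h at 30 °C and 99% humidity, viability was read by BacTiter-Glo luminescence.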
FBPA Giardia inh: inhibitors of Giardia lamblia fructose-1,6-bisphosphate aldolase. A8B2U2. actives 0.71% (n = 290,000). AID 2451. purified Giardia FBPA. Potency, µM (series often up to 59.6 µM), most hits filed as inhibitors; note: nearly all actives have a fitted effect of over 55% in size
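40 nM FBPA preincubated 10 min at RT with compound (up to 57.5 uM final), then substrate plus GAPDH/TPI/NAD/arsenate coupling and diaphorase/resazurin added. Fluorescence read after 20 min at RT, 525/598 nm.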
TbPYK inhibitor: inhibitors of Trypanosoma brucei pyruvate kinase; Potency, µM (doses to about 76.8 µM), actives largely listed as inhibitors; AID 624173; TbPYK enzyme, Kinase-Glo Plus ATP luminescence, 45 min; actives 0.12% (n = 410,000); note: nearly all actives have a fitted effect of over 50% in size
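TbPYK + substrate in 50 mM TEA pH 7.2, 100 mM KCl, 10 mM MgCl2, 0.05% BSA, 0.01% Tween-20; cpd pinned; ADP 130 uM final; 45 min RT; Kinase-Glo Plus 10 min; luminescence endpoint.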
CHX counter: counter-screen hit for Shiga toxin inhibitors, cycloheximide. max response, %. actives 12% (n = 300,000). cell reporter, cycloheximide protein synthesis inhibition counterscreen; in the data active = max response mostly above about 13%, no sharp cut-off; inactive = mostly below about 14%; note: read at 38.3 µM for the half of the compounds with a filed dose
Shiga toxin inh: inhibitors of Shiga toxin in Vero cells; Vero cells, Shiga toxin protein synthesis inhibition reporter; inhibition, % at 38.7 µM; actives 9.2% (n = 290,000); in the data active = inhibition mostly above about 28%, no sharp cut-off; inactive = mostly below about 43%
Hits are given with their value; 0 = inactive; ? = inconclusive; - = no result shown; + = active, no number; [ ] = another dose, or the depositor's remark. Many of the other results were omitted from the sample, so hits are more common in it than they were. Unless noted, calls come from the whole dose curve; as a rule, active = well fitted curve in the direction sought with a large enough effect; inconclusive = small, poorly fitted or top-dose-only effect, or another doubt; inactive = no such curve, though single readings can be large; an effect the other way counts as inactive or inconclusive.

SMILES | LmPK inh | RE007 growth inh | FBPA Giardia inh | TbPYK inhibitor | CHX counter | Shiga toxin inh
Cc1cccc(-c2noc(-c3ccc(N4CCCC4)c([N+](=O)[O-])c3)n2)c1 | - | - | - | 0 | - | -
CCOC(=O)C1CCN(C(c2ccccc2)c2c(O)cc(C)n(Cc3ccco3)c2=O)CC1 (configuration not stated) | - | - | - | 0 | - | -
C/C(=N\Nc1cccc(C(=O)O)c1)c1ccc(Cl)s1 | 0 | ? | 0 | 0 | 68.4 | 120.8
COc1nc(C)c2cc(C)oc2n1 | 0 | 0 | 0 | 0 | 0 | 0
Cc1ccc(C)c(-n2c(-c3ccc4c(c3)OCO4)n[nH]c2=S)c1 | 3.98µM | 0 | 0 | 5.01µM | 0 | 0
COC(=O)c1cc2c(=O)c3ccccc3oc2nc1C | 0 | 0 | 0 | 0 | 24 | 49
CC(=O)NC[C@@H]1CN(c2ccc(N3CCOCC3)c(F)c2)C(=O)O1 | - | - | - | 0 | - | -
CCOc1ccc(CNS(=O)(=O)c2cc3c(cc2C)NC(=O)CO3)cc1 | - | - | - | 0[15.4 µM] | - | -
O=C(CCc1ccccc1)Nc1ccccc1[N+](=O)[O-] | 0 | 0 | 0 | 0 | 26 | 54
CCCOc1ccc(CNC(=O)c2ccc(C)c(-n3c(C)nc4cccnc43)c2)cc1 | - | - | - | 0[15.4 µM] | - | -
Cc1cc2cc(CNC(=O)c3ccc4c(c3)OCO4)ccc2[nH]1 | 0 | 0 | 0 | 0 | 19.8 | 0
C=C[C@@H](C1=CC(=O)C(OC)=C(OC)C1=O)c1ccccc1 | - | - | 22µM | - | - | -
CC(C)CCNC(=O)CSc1nc2ccsc2c(=O)n1NC(=O)c1ccccc1 | 0 | 0 | 0 | 0 | 26 | 0
CCOc1c(OC(C)=O)ccc(/C=C/c2ccc3cccc(OC(C)=O)c3n2)c1[N+](=O)[O-] | 0 | 0 | - | 0 | 43 | +
CCOc1ccc2oc(C(=O)NCC3CCCO3)c(C)c2c1 (configuration not stated) | 0 | 0 | - | 0 | 46 | 88
CCOc1c(Br)cc(C2C=C(C(=O)O)Nc3ncnn32)cc1OC (configuration not stated) | - | - | - | 0 | - | -
Cc1cc(C)nc(Nc2n[nH]c(-c3cccc4ccccc34)n2)n1 | 0 | - | 0 | 0 | 19 | 0
COc1ccc(Nc2ccc(Cl)nn2)cc1 | 0 | 0 | 0 | 0 | 15 | 0
CO[C@H]1COC(=O)[C@@H](C)COC(=O)[C@H](C)NC(=O)C/C=C\[C@H]1C | - | - | 0[12.9 µM] | - | - | -
O=C(OCc1cnc(Cl)s1)c1ccccc1Cl | 0 | 0 | 0 | 0 | 16 | 0
Cc1ccsc1C1NC(=O)c2ccccc2N1 (configuration not stated) | 0 | 0 | 0 | 0 | 22.8 | 0
CC(=O)NCC(=O)N1CCCC(C(=O)c2ccc(Oc3ccccc3)cc2)C1 (configuration not stated) | 0 | 0 | 0 | 0 | 0 | 0
Cc1ccc(NC(=O)c2noc3c2CCC3)cc1C | 0 | 0 | 0 | 0 | 28 | 93
CCN(C(=O)c1cc2cc3ccc(C)cc3nc2o1)c1ccc(OC)cc1 | 0 | 0 | 0 | 0 | 36.2 | 37.3
S=c1[nH]nc(CSc2nc3ccccc3s2)n1C1CCCCC1 | 11µM | 0 | 0 | ? | 0 | 0
SMILES | LmPK inh | RE007 growth inh | FBPA Giardia inh | TbPYK inhibitor | CHX counter | Shiga toxin inh
Cc1nn(C)c(C(=O)NNC(=S)Nc2ccc(Cl)cc2)c1[N+](=O)[O-] | 0 | 0 | 0 | 0 | 0 | 0
COC(=O)c1c(NC(=O)c2ccnn2C)sc(C)c1C | - | 0 | - | 0 | - | -
O=C(O)c1ccc2c(c1)C(=O)N([C@@H](C(=O)O)C(c1ccccc1)c1ccccc1)C2=O | - | - | 0 | - | 0 | 0
O=C(COc1ccccc1F)N1CCCc2ccccc21 | 0 | 0 | 0 | 0 | 22.4 | -
COc1ccccc1N1CCN(Cc2ccc(C(=O)O)cc2)CC1 | 0 | 0 | 0 | 0 | 0 | 0
CCCCc1nc2c(c3c1C[C@H](C)OC3)CN(C(=O)N[C@@H](C)c1ccccc1)CC2 | 0[11.5 µM] | - | 0[12.9 µM] | - | - | -
Cc1cc(C)c(OCC(=O)N(Cc2ccco2)Cc2ccco2)c(C)c1 | - | - | - | 0 | - | -
COC(=O)CNC(=O)c1cccc(-c2ccc(OC)cc2)c1 | 0 | 0 | 0 | 0 | 35.7 | 80.1
Cc1ccc(C(=O)/C=C/Nc2cccc(O)c2)cc1 | ? | 0 | 0 | 0 | 9.7 | 0
Cc1ccccc1Cn1nnc(C(=O)Nc2ccc3c(c2)OCCO3)c1N | - | 0 | - | 0 | - | -
Cc1ccccc1C(=O)N1CCN(c2ccc(NC(=O)c3ccco3)cc2)CC1 | 0 | 0 | 0 | 0 | 0 | 0
COc1ccc(CC(=O)Nc2nc3ccccc3[nH]2)cc1 | 0 | 0 | 0 | 0 | 0 | 0
CCCCNC(=O)C1CCN(Cc2ccc(OCc3ccccc3)cc2)CC1 | 0 | 0 | 0 | 0 | 26 | 63
N#C/C(=C\c1ccncc1)c1nc2ccccc2o1 | 0 | 0 | 0 | 0 | 29 | 0
CC(C)c1nc(N(C)S(C)(=O)=O)nc(-c2ccc(F)cc2)c1/C=C/C(O)CC(O)CC(=O)O (configuration not stated) | - | - | 0 | 0 | - | -
CCCCOc1ccc(CNC(=O)Cc2ccc(NC(=O)N3CCCCc4ccccc43)cc2)cc1 | - | - | - | 0 | - | -
S=C(Nc1ccc(Br)cc1)NC1CCCCC1 | 0 | 0 | 0 | 0 | 51 | 67
O=C(NC(=O)c1ccccc1O)c1ccc(C(F)(F)F)cc1 | 0 | 0 | 0 | 0 | 0 | 0
CCOC(=O)c1nn(-c2ccc(Cl)cc2)cc1O | 0 | 0 | 0 | 0 | 56 | 101
O=C1/C(=C/c2ccccc2)Oc2cc(OC(=O)N3CCOCC3)ccc21 | 0 | 0 | 0 | 0 | 18.6 | 0
COc1cc(OC)cc(C(=O)Nc2ccc(-c3nc4cc(C(C)C)ccc4o3)cc2)c1 | - | - | - | 0 | - | -
CCc1ccc2nc(N)sc2c1 | 0 | 0 | 0 | 0 | 39.4 | 75.1
N#CCCN1CCN(C2=NC(=O)C(=C3CCCCC3)S2)CC1 | 0 | 0 | 0 | 0 | 35 | 0
Cc1ccc(C(=O)CC(=O)COc2ccc(Cl)cc2)cc1 | 0 | ? | 0 | 0 | 18 | 0
CC(=O)Nc1ccc(NC(=O)c2ccc3c(c2)N(Cc2cccc(Cl)c2)C(=O)c2ccccc2S3=O)cc1 (configuration not stated) | - | - | - | 0 | - | -
SMILES | LmPK inh | RE007 growth inh | FBPA Giardia inh | TbPYK inhibitor | CHX counter | Shiga toxin inh
c1ccc([C@H]2NCCc3c2[nH]c2ccccc32)cc1 | - | - | 0[12.9 µM] | - | - | -
O=S(=O)(NCCc1csc2nc(-c3ccc(Cl)cc3)nn12)c1ccc2c(c1)OCCO2 | - | - | - | 0 | - | -
Cc1ccc(CNC(=O)C2CCCN(c3nc4c(C)cc(C)cc4s3)C2)cc1 (configuration not stated) | - | - | - | 0 | - | -
O=C(/C=C/c1ccc(Cl)c([N+](=O)[O-])c1)Nc1cccc(NC(=O)c2ccco2)c1 | 0 | 0 | 0 | 0 | 36 | 67
COC(=O)C1CCN(Cc2nnc(-c3ccccc3)o2)CC1 | 0 | 0 | 0 | 0 | 24 | 59
COc1ccc(OC)c2sc(N(Cc3cccnc3)C(=O)c3ccco3)nc12 | - | - | - | 0[15.4 µM] | - | -
O=C(CNC(=O)c1cccs1)c1ccc(F)cc1 | 0 | 0 | 0 | 0 | 25 | 0
COc1ccc(NC(=S)NCCc2ccc(Cl)cc2)c(OC)c1 | 0 | 0 | 0 | 0 | 0 | 0
Cc1cc(C)c2c(CC(=O)Nc3ccccc3C(F)(F)F)coc2c1 | - | - | - | 0 | - | -
